The full data set covers some 8,800 targets. This sample favours those with a hit. About 0.5% of all pairs of compound and target were hits. A number with no mark means an inactive call.

UniProt Q96T76, sequence (Q96T76 whole entry, looked up): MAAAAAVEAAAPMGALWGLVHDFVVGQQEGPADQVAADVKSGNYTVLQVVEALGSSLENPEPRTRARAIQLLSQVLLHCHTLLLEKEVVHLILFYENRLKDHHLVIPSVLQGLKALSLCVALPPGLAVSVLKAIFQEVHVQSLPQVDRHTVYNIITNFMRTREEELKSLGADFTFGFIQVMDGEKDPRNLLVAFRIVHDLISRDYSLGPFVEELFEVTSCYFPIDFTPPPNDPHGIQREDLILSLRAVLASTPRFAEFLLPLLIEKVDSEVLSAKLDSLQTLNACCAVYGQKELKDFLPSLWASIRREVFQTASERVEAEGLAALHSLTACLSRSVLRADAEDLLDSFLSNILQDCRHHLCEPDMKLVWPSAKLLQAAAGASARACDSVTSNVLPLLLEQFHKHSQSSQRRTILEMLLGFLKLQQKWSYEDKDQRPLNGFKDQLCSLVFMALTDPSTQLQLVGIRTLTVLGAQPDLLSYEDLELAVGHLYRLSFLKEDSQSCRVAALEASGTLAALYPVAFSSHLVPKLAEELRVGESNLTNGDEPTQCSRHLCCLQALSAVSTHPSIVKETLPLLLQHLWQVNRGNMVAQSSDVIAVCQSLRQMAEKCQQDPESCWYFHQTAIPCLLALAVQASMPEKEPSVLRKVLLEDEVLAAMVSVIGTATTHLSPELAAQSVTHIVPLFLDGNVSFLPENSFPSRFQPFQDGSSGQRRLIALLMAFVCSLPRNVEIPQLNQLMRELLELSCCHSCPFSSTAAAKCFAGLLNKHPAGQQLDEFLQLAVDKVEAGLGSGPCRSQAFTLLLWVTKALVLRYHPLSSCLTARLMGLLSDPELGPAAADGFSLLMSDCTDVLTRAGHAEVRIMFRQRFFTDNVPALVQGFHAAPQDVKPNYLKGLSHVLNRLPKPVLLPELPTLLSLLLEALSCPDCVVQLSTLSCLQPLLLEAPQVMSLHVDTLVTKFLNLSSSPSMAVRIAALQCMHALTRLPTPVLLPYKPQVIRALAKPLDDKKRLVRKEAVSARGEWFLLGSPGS
UniProt Q6ZWT7, sequence (Q6ZWT7 whole entry, looked up): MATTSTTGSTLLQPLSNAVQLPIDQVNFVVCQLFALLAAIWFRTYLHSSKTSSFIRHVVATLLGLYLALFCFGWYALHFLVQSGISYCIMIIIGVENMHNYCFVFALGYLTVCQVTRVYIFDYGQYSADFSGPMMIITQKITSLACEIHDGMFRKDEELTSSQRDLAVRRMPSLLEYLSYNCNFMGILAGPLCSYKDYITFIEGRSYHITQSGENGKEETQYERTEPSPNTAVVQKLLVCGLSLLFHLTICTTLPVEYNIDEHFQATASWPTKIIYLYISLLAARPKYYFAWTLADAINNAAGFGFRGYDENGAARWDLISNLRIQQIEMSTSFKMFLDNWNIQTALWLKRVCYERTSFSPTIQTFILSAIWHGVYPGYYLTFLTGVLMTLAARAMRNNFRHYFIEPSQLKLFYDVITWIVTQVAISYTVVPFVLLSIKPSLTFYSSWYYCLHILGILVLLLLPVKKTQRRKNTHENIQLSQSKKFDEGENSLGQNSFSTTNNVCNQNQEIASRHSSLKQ
UniProt P34949, sequence (P34949 whole entry, looked up): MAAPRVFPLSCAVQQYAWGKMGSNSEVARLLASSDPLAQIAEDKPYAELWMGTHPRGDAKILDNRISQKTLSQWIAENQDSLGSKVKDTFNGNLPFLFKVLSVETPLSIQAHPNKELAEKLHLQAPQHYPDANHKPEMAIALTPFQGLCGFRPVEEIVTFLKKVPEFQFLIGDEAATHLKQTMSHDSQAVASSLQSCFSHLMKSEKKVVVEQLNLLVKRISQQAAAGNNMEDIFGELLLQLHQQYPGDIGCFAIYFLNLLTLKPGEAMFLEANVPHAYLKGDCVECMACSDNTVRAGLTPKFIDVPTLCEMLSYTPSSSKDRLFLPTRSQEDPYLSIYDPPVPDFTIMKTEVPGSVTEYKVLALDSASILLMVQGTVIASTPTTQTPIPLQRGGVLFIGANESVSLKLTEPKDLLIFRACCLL
UniProt Q13015, sequence (Q13015 whole entry, looked up): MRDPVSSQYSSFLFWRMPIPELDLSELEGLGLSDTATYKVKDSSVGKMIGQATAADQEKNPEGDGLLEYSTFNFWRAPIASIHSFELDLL
UniProt Q8IW41, sequence (Q8IW41 whole entry, looked up): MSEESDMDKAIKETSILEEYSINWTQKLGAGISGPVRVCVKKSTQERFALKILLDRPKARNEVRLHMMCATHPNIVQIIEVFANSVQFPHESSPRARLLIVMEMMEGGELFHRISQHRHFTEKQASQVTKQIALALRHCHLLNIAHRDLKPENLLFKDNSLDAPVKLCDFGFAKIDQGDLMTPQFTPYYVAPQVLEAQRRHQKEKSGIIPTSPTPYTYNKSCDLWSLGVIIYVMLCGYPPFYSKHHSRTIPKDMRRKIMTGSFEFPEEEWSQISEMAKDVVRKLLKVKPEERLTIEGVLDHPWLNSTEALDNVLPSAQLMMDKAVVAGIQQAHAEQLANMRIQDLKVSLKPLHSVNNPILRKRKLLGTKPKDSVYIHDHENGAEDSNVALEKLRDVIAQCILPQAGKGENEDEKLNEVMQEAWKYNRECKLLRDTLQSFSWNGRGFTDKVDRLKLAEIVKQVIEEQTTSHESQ
UniProt Q9UFC0, sequence (Q9UFC0 whole entry, looked up): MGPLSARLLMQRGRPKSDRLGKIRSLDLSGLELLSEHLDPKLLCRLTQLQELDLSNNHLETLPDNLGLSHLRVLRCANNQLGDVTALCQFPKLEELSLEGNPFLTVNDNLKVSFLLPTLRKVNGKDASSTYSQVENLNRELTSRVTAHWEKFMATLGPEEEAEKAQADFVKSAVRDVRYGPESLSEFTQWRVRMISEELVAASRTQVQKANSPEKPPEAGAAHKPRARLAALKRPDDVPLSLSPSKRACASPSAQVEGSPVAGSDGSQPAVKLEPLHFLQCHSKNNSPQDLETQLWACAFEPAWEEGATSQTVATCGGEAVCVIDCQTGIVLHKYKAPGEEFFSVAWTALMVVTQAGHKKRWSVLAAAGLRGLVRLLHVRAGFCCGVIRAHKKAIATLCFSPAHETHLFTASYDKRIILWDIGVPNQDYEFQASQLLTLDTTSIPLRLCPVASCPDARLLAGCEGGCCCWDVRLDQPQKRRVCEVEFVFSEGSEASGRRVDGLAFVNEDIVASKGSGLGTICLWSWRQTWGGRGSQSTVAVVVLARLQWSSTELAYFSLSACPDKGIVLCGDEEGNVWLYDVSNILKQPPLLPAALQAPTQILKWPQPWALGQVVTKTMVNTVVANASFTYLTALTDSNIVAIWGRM
UniProt P53778, sequence (P53778 whole entry, looked up): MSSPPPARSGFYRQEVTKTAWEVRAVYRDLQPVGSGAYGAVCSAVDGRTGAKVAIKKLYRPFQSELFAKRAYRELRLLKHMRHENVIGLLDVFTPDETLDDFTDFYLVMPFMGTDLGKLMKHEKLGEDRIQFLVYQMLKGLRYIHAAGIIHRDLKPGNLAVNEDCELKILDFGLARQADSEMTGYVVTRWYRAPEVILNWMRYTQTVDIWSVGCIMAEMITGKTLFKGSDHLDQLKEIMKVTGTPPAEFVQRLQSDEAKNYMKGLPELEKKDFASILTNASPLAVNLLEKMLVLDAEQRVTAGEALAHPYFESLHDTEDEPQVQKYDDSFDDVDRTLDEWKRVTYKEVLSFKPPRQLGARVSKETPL
UniProt Q1ED39, sequence (Q1ED39 whole entry, looked up): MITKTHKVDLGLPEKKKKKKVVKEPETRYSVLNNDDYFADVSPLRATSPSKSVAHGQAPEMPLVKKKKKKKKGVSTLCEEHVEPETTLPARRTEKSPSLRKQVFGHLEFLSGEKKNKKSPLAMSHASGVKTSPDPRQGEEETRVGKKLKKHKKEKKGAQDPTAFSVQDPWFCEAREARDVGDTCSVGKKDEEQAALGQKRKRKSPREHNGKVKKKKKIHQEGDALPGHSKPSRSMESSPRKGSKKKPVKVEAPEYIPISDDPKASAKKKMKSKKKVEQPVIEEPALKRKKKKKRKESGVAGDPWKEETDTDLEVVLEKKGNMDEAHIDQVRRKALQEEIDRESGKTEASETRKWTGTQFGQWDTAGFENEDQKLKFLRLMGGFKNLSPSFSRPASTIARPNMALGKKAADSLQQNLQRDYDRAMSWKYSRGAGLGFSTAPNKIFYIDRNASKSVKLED
UniProt Q14149, sequence (Q14149 whole entry, looked up): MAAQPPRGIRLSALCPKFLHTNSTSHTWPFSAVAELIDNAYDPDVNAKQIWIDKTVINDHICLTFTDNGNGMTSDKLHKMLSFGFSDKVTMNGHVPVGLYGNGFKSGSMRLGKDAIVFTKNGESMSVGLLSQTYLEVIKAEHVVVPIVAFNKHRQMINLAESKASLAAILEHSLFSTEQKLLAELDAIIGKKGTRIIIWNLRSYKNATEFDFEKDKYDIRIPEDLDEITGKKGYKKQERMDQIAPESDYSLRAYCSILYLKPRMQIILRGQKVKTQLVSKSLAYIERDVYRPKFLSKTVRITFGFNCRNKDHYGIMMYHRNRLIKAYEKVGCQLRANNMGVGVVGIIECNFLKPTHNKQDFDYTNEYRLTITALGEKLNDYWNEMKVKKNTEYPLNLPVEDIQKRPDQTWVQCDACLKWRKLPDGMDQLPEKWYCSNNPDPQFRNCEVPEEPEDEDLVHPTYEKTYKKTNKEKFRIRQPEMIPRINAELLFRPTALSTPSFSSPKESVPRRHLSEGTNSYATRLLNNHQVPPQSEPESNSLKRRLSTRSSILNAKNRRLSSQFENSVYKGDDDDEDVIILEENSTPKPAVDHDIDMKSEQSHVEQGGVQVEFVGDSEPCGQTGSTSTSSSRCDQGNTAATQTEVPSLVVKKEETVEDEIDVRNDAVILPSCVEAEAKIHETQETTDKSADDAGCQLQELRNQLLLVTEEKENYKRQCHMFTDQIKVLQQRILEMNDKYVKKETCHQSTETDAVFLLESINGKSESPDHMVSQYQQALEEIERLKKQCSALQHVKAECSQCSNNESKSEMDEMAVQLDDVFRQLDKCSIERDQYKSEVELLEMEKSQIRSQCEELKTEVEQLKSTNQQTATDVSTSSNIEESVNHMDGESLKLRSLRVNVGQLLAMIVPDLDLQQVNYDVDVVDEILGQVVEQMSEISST

Compound in one test: C1=CC(=CC=C1C2=NC3=C(N2)C=C(C=C3)C(=O)N)OC4=CC=C(C=C4)Cl
Briefly: log2 fold change, soluble protein after heating vs DMSO (PISA); higher = thermal stabilisation; K562 lysate, 10 uM; active = over 0.2 and 3.5 SD of the protein, either way, in both replicates (recomputed). The method, boiled down:
(§1)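 K562 pellets were dounce-homogenised in PBS pH 7.4 containing 1 mM MgCl2, and the crude extract, at 1 mg/mL protein, was exposed to 10 μM compound for 30 min. Aliquots were heated for 3 min across 48°C-58°C, pooled, brought to 0.5% NP-40 at 4°C and spun at 21,000xg for 90 min, with the supernatant taken as soluble protein. TMTpro 16plex LC-MS/MS with equalised channel sums quantified that protein. Values are log-two fold changes in thermal stability relative to solvent controls, taken from duplicates.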
For the target MORC3 (UniProt Q14149), the log2 fold change is -0.005.

Regarding LYRM4 (UniProt Q9HD34), the log2 fold change is 0.02.

MLLT11 (UniProt Q13015): the log2 fold change is -0.271.

For LRCH3 (UniProt Q96II8), the log2 fold change is 0.021.

As to KNOP1 (UniProt Q1ED39), the log2 fold change was -0.006.

On to MRPL46 (UniProt Q9H2W6), for which the log2 fold change was -0.039.

Take LPIN1 isoform 7 (UniProt Q14693): the log2 fold change was 0.027.

With MAPK12 (UniProt P53778), the log2 fold change is 0.009.

As for LSG1 (UniProt Q9H089), the log2 fold change was -0.059.

For the target MBOAT2 (UniProt Q6ZWT7), the log2 fold change is -0.111.

As to MAPKAPK5 (UniProt Q8IW41), the log2 fold change was 0.016.

As for LRWD1 (UniProt Q9UFC0), the log2 fold change was 0.031.

On to MPI (UniProt P34949), for which the log2 fold change is 0.046.

Take MMS19 isoform 8 (UniProt Q96T76): the log2 fold change is -0.016.

In the case of MRPL19 (UniProt P49406), the log2 fold change is -0.041.

Compound in a further test: C1=CC2=C(C=CC(=C2)/C=C\3/C(=O)NC(=NCC4=CC=CS4)S3)N=C1
The test is described as above. The method, boiled down: as §1
On to KIF4A (UniProt O95239), for which the log2 fold change is 0.02.

Regarding MBLAC2 (UniProt Q68D91), the log2 fold change was -0.055.

In the case of MAP2K1 (UniProt Q02750), the log2 fold change is -0.02.

For MIPEP (UniProt Q99797), the log2 fold change was 0.021.

As to LARS (UniProt Q9P2J5), the log2 fold change is 0.024.

On to LSM8 (UniProt O95777), for which the log2 fold change was 0.027.

With MAP2K7 isoform 4 (UniProt O14733), the log2 fold change was 0.091.

Take MAPKAPK3 (UniProt Q16644): the log2 fold change was 0.022.

On to LARP4B (UniProt Q92615), for which the log2 fold change was -0.005.

With MAPK6 (UniProt Q16659), the log2 fold change was 0.006.

For the target MAP11 (UniProt Q8WVR3), the log2 fold change was 0.006.

Turning to MICB, A0A140T979, the log2 fold change was -0.07.

LPCAT1 (UniProt Q8NF37): the log2 fold change is 0.054.

As to METTL7A (UniProt Q9H8H3), the log2 fold change is 0.008.

For MAP4K4 isoform 3 (UniProt O95819), the log2 fold change is 0.038.

For the target LLGL1 (UniProt Q15334), the log2 fold change was 0.02.

With MAP3K4 (UniProt Q9Y6R4), the log2 fold change was 0.011.

Turning to KIF14 (UniProt Q15058), the log2 fold change was -0.04.

On to LAGE3 (UniProt Q14657), for which the log2 fold change is -0.008.

Turning to KMT2A isoform 3 (UniProt Q03164), the log2 fold change is -0.047.

As for LUZP1 (UniProt Q86V48), the log2 fold change is 0.027.

For MRPL15 (UniProt Q9P015), the log2 fold change was -0.026.

For the target MPZL1 (UniProt O95297), the log2 fold change was 0.003.

For the target MORC3 (UniProt Q14149), the log2 fold change was 0.01.

On to LYRM4 (UniProt Q9HD34), for which the log2 fold change was -0.117.

As for MLLT11 (UniProt Q13015), the log2 fold change is 0.063.

LRCH3 (UniProt Q96II8): the log2 fold change is -0.013.

Take KNOP1 (UniProt Q1ED39): the log2 fold change was -0.176.

With MRPL46 (UniProt Q9H2W6), the log2 fold change is -0.124.

Take LPIN1 isoform 7 (UniProt Q14693): the log2 fold change was 0.003.

MAPK12 (UniProt P53778): the log2 fold change was 0.016.

Consider LSG1 (UniProt Q9H089), for which the log2 fold change is -0.136.

Consider MBOAT2 (UniProt Q6ZWT7), for which the log2 fold change is -0.022.

As for MAPKAPK5 (UniProt Q8IW41), the log2 fold change was 0.12.

Turning to LRWD1 (UniProt Q9UFC0), the log2 fold change is 0.032.

Take MPI (UniProt P34949): the log2 fold change was -0.018.

Regarding MMS19 isoform 8 (UniProt Q96T76), the log2 fold change was -0.02.

With MRPL19 (UniProt P49406), the log2 fold change is -0.003.

Compound in a further test: C1=CC2=NC=CN=C2C=C1/C=C/3\C(=O)NC(=O)S3
The description is as above. The method, boiled down: as §1
As to KIF4A (UniProt O95239), the log2 fold change was 0.022.

For MBLAC2 (UniProt Q68D91), the log2 fold change was 0.012.

Consider MAP2K1 (UniProt Q02750), for which the log2 fold change was -0.012.

For MIPEP (UniProt Q99797), the log2 fold change was 0.019.

As to LARS (UniProt Q9P2J5), the log2 fold change is 0.013.

Turning to LSM8 (UniProt O95777), the log2 fold change is 0.423 (active).

In the case of MAP2K7 isoform 4 (UniProt O14733), the log2 fold change was 0.241.

As for MAPKAPK3 (UniProt Q16644), the log2 fold change was -0.014.

Regarding LARP4B (UniProt Q92615), the log2 fold change is 0.009.

For MAPK6 (UniProt Q16659), the log2 fold change was 0.015.

With MAP11 (UniProt Q8WVR3), the log2 fold change is 0.061.

As to MICB, A0A140T979, the log2 fold change is -0.168.

For LPCAT1 (UniProt Q8NF37), the log2 fold change was 0.062.

On to METTL7A (UniProt Q9H8H3), for which the log2 fold change is -0.041.

For MAP4K4 isoform 3 (UniProt O95819), the log2 fold change is -0.027.

In the case of LLGL1 (UniProt Q15334), the log2 fold change was 0.007.

Regarding MAP3K4 (UniProt Q9Y6R4), the log2 fold change is -0.014.

As for KIF14 (UniProt Q15058), the log2 fold change was -0.176.

Consider LAGE3 (UniProt Q14657), for which the log2 fold change was -0.092.

Take KMT2A isoform 3 (UniProt Q03164): the log2 fold change is -0.014.

On to LUZP1 (UniProt Q86V48), for which the log2 fold change is -0.028.

Consider MRPL15 (UniProt Q9P015), for which the log2 fold change was -0.055.

Regarding MPZL1 (UniProt O95297), the log2 fold change is -0.042.

Regarding MORC3 (UniProt Q14149), the log2 fold change was -0.025.

With LYRM4 (UniProt Q9HD34), the log2 fold change is -0.017.

Take MLLT11 (UniProt Q13015): the log2 fold change was -0.038.

Turning to LRCH3 (UniProt Q96II8), the log2 fold change is 0.001.

Turning to KNOP1 (UniProt Q1ED39), the log2 fold change was 0.019.

Turning to MRPL46 (UniProt Q9H2W6), the log2 fold change was -0.069.

Consider LPIN1 isoform 7 (UniProt Q14693), for which the log2 fold change is 0.003.

Consider MAPK12 (UniProt P53778), for which the log2 fold change was 0.041.

With LSG1 (UniProt Q9H089), the log2 fold change was -0.021.

Regarding MBOAT2 (UniProt Q6ZWT7), the log2 fold change is -0.036.

Turning to MAPKAPK5 (UniProt Q8IW41), the log2 fold change was 0.007.

Consider LRWD1 (UniProt Q9UFC0), for which the log2 fold change is 0.057.

On to MPI (UniProt P34949), for which the log2 fold change is -0.014.

Consider MMS19 isoform 8 (UniProt Q96T76), for which the log2 fold change was -0.009.

On to MRPL19 (UniProt P49406), for which the log2 fold change is -0.007.

The values are drawn from the supplement of paper PMC10849652.
